Results published in PubChem BioAssay (NCI).
The panel holds about 83,000 compounds, 20% with a hit somewhere; the sample as a whole holds those more often.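 Plates (96-well) were seeded with cells, treated with compound at one concentration, and incubated for 48 hours before percent growth was determined.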 Activity calls are given as the source filed them. How the source made its calls: active means growth percent below 10; inactive means the rest.

These molecules were tested on HL-60(TB) leukemia (assay: NCI-60 one-dose screen, 48 h (100 = growth as untreated, 0 = no growth, -100 = all killed)). Conditions: 10 µM unless noted.

Structure (SMILES)	growth
O=C1COCCN1c1ccc(NCc2cn(Cc3ccc(F)cc3)c3ccccc23)cc1	86.9% (inactive)
C=C1C(=O)O[C@H]2[C@H]1CC/C(COC(=O)NCCc1c[nH]c3ccccc13)=C\CC[C@@]1(C)O[C@@H]21	-46.2% (active)
C=C(C)[C@@H]1CC[C@]2(COC(=O)c3cccnc3)CC[C@]3(C)[C@H](CC[C@@H]4[C@@]5(C)CCCN(C(=O)c6cccnc6)C(C)(C)[C@@H]5CC[C@]43C)[C@@H]12	11.6% (inactive)
CCSc1ccnc(N)n1	108% (inactive)
CC(C)NC[C@@H](C(=O)N1CCN(c2ncnc3c2[C@H](C)C[C@H]3O)CC1)c1ccc(Cl)cc1	82% (inactive)
COc1cccc(/C=C2\COc3ccc(O)cc3C2=O)c1	-20.1% (active)
CCOC(=O)C1OC1(c1ccccc1)c1ccccc1 (stereo not given)	89.4% (inactive)
COc1cc2c(cc1OCCCCCCN1CCN(CC(=O)Nc3ccc(Cl)cc3C(=O)c3ccccc3Cl)CC1)N=CC1CCCN1C2=O (stereo not given)	-85.8% (active)
CCN(CC)CCCNc1cc(OC)c(OC)c2cccnc12	29.2% (inactive)
O=C(NCCNCCO)c1cc([N+](=O)[O-])cc([N+](=O)[O-])c1O	102% (inactive)
CN1CCC(CNc2cc(C3(C(=O)Nc4cc(C(=O)Nc5ccc(Cl)c(C(F)(F)F)c5)ccc4F)CC3)ncn2)CC1	-7.85% (active)
C1=CC2(C=C1)OC21CCC2(C=CC3(C2)OC3C2CCCCC2)CC1 (stereo not given)	105% (inactive)
COc1cc(Nc2ncccc2/C=C/C(=O)c2cc(OC)c(OC)c(OC)c2)cc(OC)c1OC	73.1% (inactive)
Brc1cccc(-c2cc(-c3ccc4c(c3)OCCO4)[nH]n2)c1	12.3% [25 µM] (inactive)
Clc1ccc(CNc2ccc3nc(CCC4CCCCC4)[nH]c3c2)cc1	24.8% (inactive)
NNc1ncnc2c1ncn2C1OC(CO)C(O)C1O (stereo not given)	34.8% (inactive)
O=C(Nc1cccc(Cl)c1)Nc1nccs1	88.7% (inactive)
COc1ccc(NC(=O)c2ccc(C(F)(F)F)nc2Nc2ccc(Cl)cc2C)cc1Cl	4.78% (active)
COc1cc(Nc2ncnc(Nc3ccc4c(n3)NC(=O)C(C)(C)O4)n2)cc(OC)c1OC	46.8% (inactive)
Nc1nc(N)c2c(n1)NC(c1ccc3c(c1)OCO3)CC(c1cccc(Nc3ccncc3)c1)=N2 (stereo not given)	57% (inactive)

Structure (SMILES)	growth
O=C(CNc1nc2ccccc2s1)Nc1ccc(-c2nc3ccccc3s2)cc1	99.1% (inactive)
N#Cc1c(N)sc(=S)c2c1CCCC2	97.6% (inactive)
C#CC#CC#CC#CC#CC#CC#CC#CCC1OCC(COC(=O)O[C@@H](C(=O)O[C@H]2C[C@@]3(O)[C@@H](OC(=O)c4ccccc4)[C@@H]4[C@]5(OC(C)=O)CO[C@@H]5C[C@H](O)[C@@]4(C)C(=O)[C@H](OC(C)=O)C(=C2C)C3(C)C)[C@@H](NC(=O)c2ccccc2)c2ccccc2)O1 (stereo not given in full)	5.04% (active)
O=C(Oc1ccc(Cl)cc1[N+](=O)[O-])Oc1ccc(Cl)cc1[N+](=O)[O-]	95.7% (inactive)
COc1ccc(-c2cc(C(=O)Nc3nc4cc(C)c(C)cc4s3)nc3cc(-c4ccccc4)nn23)cc1OC	98.2% (inactive)
COc1cccc(-c2cn3nc(-c4cn(C)c5ccccc45)sc3n2)c1	104% (inactive)
CC(C)C1=NOC(=O)C1=Cc1cn(-c2ccco2)nc1-c1ccccc1	3.89% (active)
N/C(=N\C(N)=N\c1nc2ccccc2s1)c1ccnc(Br)c1	2.51% (active)
CCOC(=O)c1cc(/C=C/c2cccc(Cl)c2)on1	74.9% (inactive)
COc1ccc(OC)c2c1[nH]c(=O)c1c3ccccc3cn21	-49.3% (active)
CSc1nc(S(C)(=O)=O)nc2[nH]c(=O)[nH]c12	108% (inactive)
CC1=C[S+](c2ccccc2)c2cccc3cc4ccccc4c1c23 (stereo not given)	-50.3% (active)
CCCc1c(CC)c(=N)c2ccccc2n1C	32.7% (inactive)
Cc1cccc(N=NC(=S)NNc2cccc(C)c2)c1	101% (inactive)
COc1ccc2ncccc2c1Cc1c(OC)ccc2ncccc12	42.3% (inactive)
C=C1C(=O)O[C@H]2[C@H]1CC/C(CNC(=O)/C1=C/CC[C@@]3(C)O[C@H]3[C@H]3OC(=O)C(=C)[C@@H]3CC1)=C\CC[C@@]1(C)O[C@@H]21	57.4% (inactive)
COc1ccc(-c2c(-c3ccc(OC)c(O)c3)cnc3ncnn23)cc1	106% (inactive)
CCOc1ccc(Br)cc1/C=N\N=C\c1cc(Br)ccc1OCC	73.2% (inactive)
CN(C)c1ncnc2c1cnn2C	108% (inactive)
O=C(O)c1ccccc1C(=O)Nc1ccc(Cl)cc1	55% (inactive)
